The values that follow come from PubChem BioAssay.

Assay [1] in a line: compounds altering circadian rhythm period length – cell-based, LOPAC library, luminescence reporter (AID 2774).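 Further: values are relative to mean of DMSO wells on each plate.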 As to conditions: circadian reporter cells, at 7 µM, actives lie on both sides.
The test system of assay [2] is Hepatitis C virus NS3 helicase. Put plainly: blockers of NS3h binding to ssDNA – biochemical, fluorescence polarization, LOPAC1280 library, primary screen (AID 687035; in the data active means inhibition above about 37%). As to conditions: Purified HCV NS3 helicase, Cy5-dT15 ssDNA binding fluorescence polarization; stronger effect = higher value; concentration not given here.
Assay [3] can be described thus: compounds altering Cy5-DNA-NS3h complex signal – biochemical, LOPAC1280, artefact control for HCV NS3 helicase inhibitor project (AID 687037). As to conditions: Cy5-DNA-NS3h complex fluorescence interference counterscreen.
Assay [4] has as its system Aerobactin synthetase IucA (Klebsiella pneumoniae). Put plainly: inhibition of K. pneumoniae IucA enzyme – biochemical, Tocris library, absorbance (AID 1345561).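 Further: 100% = enzyme without compound and 0% = no enzyme.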 Conditions: purified IucA enzyme assay, absorbance (OD) read-out; stronger effect = lower value;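 tested at 8 µM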.
Assay [5] concerns Aerobactin synthetase IucA (Klebsiella pneumoniae, hypervirulent). Put plainly: biochemical IucA inhibition screen of LOPAC library by absorbance (AID 1346212).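 Further: 100% = no compound wells and 0% = no enzyme wells.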 As to conditions: IucA enzyme assay, absorbance (OD) readout; stronger effect = lower value;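 tested at 8 µM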.
A short description of assay [6]: viability loss with induced miR-34 in A549 – imaging, A549 dox-inducible miR-34, nuclei and caspase counts, primary screen (AID 1347080;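 active means compounds whose cell count with miR-34 switched on is under 0.7 times the count with it off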). Conditions: A549 miR-34 inducible, Hoechst nuclei count, 48 h.
A short description of assay [7]: galactose survival enhancers in mitochondrial complex I cybrids – cell-based, galactose medium, ATP luminescence, primary screen (AID 1645843;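 active means z-score of at least 1.8 in each of two replicates, scored against plate mean and spread of sample wells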;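 further: positive z means more ATP and so rescue of galactose-driven cybrid death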). Conditions: complex I mutant cybrid cells, 72 h, stronger effect = higher value.
The nature of assay [8]: chitosan synthesis blockers in C. neoformans – flow cytometry, Cibacron Brilliant Red staining (AID 1347148).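 Further: compound exposure lasted three days at 37 degrees C.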 As to conditions: Cryptococcus neoformans chitosan, stronger effect = lower value; at 10 µM unless noted.
Assay [9] can be described thus: blockers of cellular phospholipid synthesis – cell-based, LOPAC library, screen 4, primary screen (AID 1347384). As to conditions: animal cells, phospholipid biosynthesis inhibition screen; at 10 µM.
Assay [10] in a line: viability loss in pontine glioma line – cell-based, SU-DIPG-IV, MIPE4.0, CellTiter-Glo, qHTS, dose response (AID 1347063; cut-off not given, nearly all actives have AC50 up to about 30 µM;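 further: compound exposure lasted 48 hours before the viability readout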). Conditions: CellTiter-Glo ATP luminescence.
A short description of assay [11]: viability loss in pontine glioma line – cell-based, SU-DIPG-XIII, MIPE5.0, CellTiter-Glo, qHTS, dose response (AID 1347064; cut-off not given, nearly all actives have AC50 up to about 23 µM;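 further: cells exposed to compound for 48 hours before the viability read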). As to conditions: CellTiter-Glo ATP luminescence.
The nature of assay [12]: viability loss in pontine glioma line – cell-based, SU-DIPG-XXV, MIPE5.0, CellTiter-Glo, qHTS, dose response (AID 1347065; cut-off not given, nearly all actives have AC50 up to about 26 µM;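 further: cells exposed to compound for 48 hours before ATP readout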). Conditions: CellTiter-Glo ATP luminescence.
Assay [13] can be described thus: growth inhibition of DIPG cells – cell-based, MIPE4.0 library, CellTiter-Glo luminescence, qHTS (AID 1347066; cut-off not given, nearly all actives have AC50 up to about 30 µM;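 further: cells exposed to compound for 48 hours before readout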). Conditions: SU-DIPG-VI viability, CellTiter-Glo ATP luminescence.
Assay [14] is described as follows: JHH-DIPG-1 glioma cell viability, MIPE5.0 library, CellTiter-Glo luminescence, qHTS (AID 1347067; cut-off not given, nearly all actives have AC50 up to about 26 µM;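 further: cells exposed to compound for 48 hours before readout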). Conditions: JHH-DIPG-1 glioma viability, CellTiter-Glo ATP luminescence.
Assay [15] is described as follows: viability loss in pontine glioma line – cell-based, SU-DIPG-XVII, MIPE5.0, CellTiter-Glo, qHTS, dose response (AID 1347060; cut-off not given, nearly all actives have AC50 up to about 26 µM). As to conditions: CellTiter-Glo ATP luminescence.
Assay [16] in a line: growth inhibition of DIPG cells – cell-based, MIPE5.0 library, qHTS (AID 1347068; cut-off not given, nearly all actives have IC50 up to about 30 µM). As to conditions: SU-DIPG-XXV viability.
The mark [17] stands for this setting: measured here: relative caspase fold change +Dox/-Dox.
[18] abbreviates: measured here: total cells with miR-34 induction, stronger effect = lower value.
[19] abbreviates: measured here: total cells without miR-34 induction.

Where “and” joins values, the source holds several entries; their conditions need not be identical. Identical values can stand only once. Results filed as inconclusive are left out. Calls of active or inactive are those of the source. Unless noted, how the calls were made is not given here.

`COc1ccc(CNC(=O)/C=C/c2ccc3[nH]cc(CCN(C)C)c3c2)cc1`: the period change in assay [1] is 0.1 h (inactive). Besides, the inhibition in assay [2] was -1% (inactive). The fluorescence ratio (interference) in assay [3] was 1 (inactive). Moreover, the remaining activity is 97.5% (inactive) in [4] and 111% (inactive) in [5]. Moreover, the fold change in assay [6] (stronger effect = lower value) was 1.08 (inactive) and 0.935 (inactive); in assay [6] (setting [17]) it was 1.56 and 0.859. For the same compound, the cell count in assay [6] (setting [18]) is 9510 and 8680; in [6] (setting [19]) it was 8780 and 9280. Moreover, the z-score in [7] is -0.155 (inactive) and -0.415 (inactive).

For the compound `C[N+]1(C)CCc2cc3c(cc2[C@H]1[C@@H]1OC(=O)c2c1ccc1c2OCO1)OCO3`, the period change in assay [1] is -0.02 h (inactive). Besides, in assay [2], the inhibition was -3% (inactive). In assay [3], the fluorescence ratio (interference) was 1 (inactive). The remaining activity was 123% (inactive) and 114% (inactive) in [4]; 119% (inactive) in [5].

Take `CC(C)(c1ccc(OCC2CO2)cc1)c1ccc(OCC2CO2)cc1` (centres undefined): in assay [4], the remaining activity is 110% (inactive). For the same compound, the fold change in [6] (stronger effect = lower value) is 0.903 (inactive) and 0.927 (inactive) and 0.945 (inactive); in assay [6] (setting [17]), 1.23 and 0.827 and 0.981. The cell count was 5020 and 5510 and 8910 in assay [6] (setting [18]); 5560 and 5950 and 9430 in assay [6] (setting [19]). Moreover, the fold fluorescence in assay [8] is 8.02 [at 146.9 µM] (inactive). In [7], the z-score was -0.925 (inactive).

`CCCN(CCC)C1CCc2cccc(O)c2C1` (centres undefined): the period change in assay [1] was -0.07 h (inactive). Further, the inhibition in [2] is 2% (inactive). For the same compound, in [3], the fluorescence ratio (interference) is 1 (inactive). The remaining activity in [4] was 106% (inactive). The fold change in [6] (stronger effect = lower value) is 0.975 (inactive) and 0.957 (inactive); in assay [6] (setting [17]), 0.862 and 0.742. In addition, the cell count is 10400 and 8490 in assay [6] (setting [18]); 10700 and 8870 in assay [6] (setting [19]). The result in assay [9] was inactive. For the same compound, in assay [7], the z-score was 0.025 (inactive) and -0.42 (inactive).

As to `COc1ccc(C(=O)c2c(C)n(CCN3CCOCC3)c3cc(I)ccc23)cc1`, the remaining activity in assay [4] is 93.9% (inactive). The AC50 in [10] was 20.9 µM (active); in assay [11], 23.5 µM (active); in assay [12] it was 16.6 µM (active); in [13], 23.5 µM (active); in assay [14], 23.5 µM (active). The fold change in assay [6] (stronger effect = lower value) was 1.09 (inactive); in assay [6] (setting [17]), 0.642. Also, the cell count in assay [6] (setting [18]) came to 2860; in [6] (setting [19]) it was 2630. Moreover, the z-score in assay [7] is -0.38 (inactive).

Turning to `O=C1C2CCN(CC2)C1(CO)CO`, in assay [4], the remaining activity is 120% (inactive). Further, the fold change in assay [6] (stronger effect = lower value) is 1.16 (inactive) and 0.936 (inactive) and 0.92 (inactive); in assay [6] (setting [17]), 1.5 and 1.74 and 0.604. The cell count in assay [6] (setting [18]) is 4350 and 5660 and 9650; in [6] (setting [19]), 3770 and 6050 and 10500. Besides, in assay [8], the fold fluorescence was 9.13 [at 269.9 µM] (inactive). Further, in [7], the z-score is -0.76 (inactive).

Regarding `O=C(O)C1=CCCN(CCOC(c2ccc(C(F)(F)F)cc2)c2ccc(C(F)(F)F)cc2)C1`, in [4], the remaining activity is 122% (inactive). Further, the outcome in [15], in assay [14] and in assay [16] was inactive. Also, the fold change is 0.921 (inactive) in [6] (stronger effect = lower value, cell number ratio, induced over uninduced) and 0.739 in assay [6] (setting [17]). The cell count in assay [6] (setting [18]) was found to be 8210; in assay [6] (setting [19]) it was 8910. Also, in assay [7], the z-score is 5.47 (active).

With `CC(N)Cc1c[nH]c2ccc(OCc3cccs3)cc12` (centres undefined), the period change in assay [1] was -0.015 h (inactive). Besides, the inhibition in assay [2] is -2% (inactive). Also, the fluorescence ratio (interference) in assay [3] is 0.9 (inactive). Also, the remaining activity in assay [4] was 105% (inactive). The fold change in [6] (stronger effect = lower value) is 1.09 (inactive) and 1.04 (inactive) and 0.983 (inactive); in assay [6] (setting [17]), 0.892 and 0.841 and 0.895. For the same compound, the cell count was 9650 and 5700 and 7970 in assay [6] (setting [18]); 8810 and 5500 and 8110 in assay [6] (setting [19]). Moreover, the result in assay [9] was inactive. In addition, the z-score in assay [7] is -0.655 (inactive) and -0.22 (inactive).
